# Pf Dd2 growth = P. falciparum Dd2 growth inhibitors, primary screen, SYBR Green fluorescence, single dose replicates; AID 1159554, 2015; 72 h; active compounds read low; activity change, % at 10 µM; hit rate 2.3% among 94,000; in the data active = activity change below about -80%; inconclusive = no clear call, values can overlap the other calls
# C diff growth = C. difficile growth inhibitors, primary screen, HTS. Clostridium difficile clinical isolate growth, OD600, 24 h; active compounds read low. growth activity, negative = inhibition, % at 16 µg/mL (by protocol). hit rate 0.25% among 86,000. AID 1259249, 2017;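 active = mean growth activity at or below -80% and every replicate also at or below -80%; inconclusive = mean at or below -80% but some replicate above -80%; inactive = mean growth activity above -80%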;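 also: 0% = DMSO wells and -100% = levofloxacin 16 µg/mL wells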
# T cruzi growth-1 = T. cruzi intracellular proliferation inhibitors, primary screen, cell-based, beta-gal Tulahuen parasites, NIH3T3 host, luminescence | T. cruzi beta-gal in NIH3T3, GalScreen luminescence, 90 h | inhibition, % at 8.34 µM | hit rate 5.9% among 77,000;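 active = mean inhibition above about 93%, with at least 55% of replicates each passing it, limit read from the data, passing the limit was not always enough; inconclusive = only one of those two conditions holds; inactive = neither condition holds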
# T cruzi growth-2 = T. cruzi intracellular proliferation inhibitors, confirmation, cell-based, NIH3T3 host, beta-gal parasite, luminescence, cherry-pick; shares compounds with T cruzi growth-1; T. cruzi beta-gal in NIH3T3, GalScreen luminescence, 90 h; inhibition, % at 8.35 µM; hit rate 72% among 5,600; AID 651739, 2012;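 active = mean replicate inhibition above about 95% and at least 55% of replicates individually reaching it, limit read from the data; inconclusive = only one of the two criteria is met; inactive = neither criterion is met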
# T cruzi growth-3 = inhibitors of intracellular T. cruzi replication, confirmation, NIH3T3 host cells, beta-gal parasites, cherry-pick, set 2; T. cruzi beta-gal in NIH3T3, GalScreen luminescence, 90 h; shares compounds with T cruzi growth-1; inhibition, % at 2.09 µM; hit rate 21% among 5,600;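 active = mean inhibition above about 95%, with at least 55% of replicates also reaching it, limit read from the data; inconclusive = meets just one of the two conditions; inactive = meets neither condition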;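 also: plate controls were neutral control median for no effect and positive control median for full effect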
# 3T3 cytotox = cytotoxicity in mouse NIH/3T3 fibroblasts, confirmation, cytotoxicity control for T. cruzi proliferation inhibitor project, cell-based, cherry-pick, single point; NIH/3T3 viability, CellTiter-Glo ATP luminescence, 90 h; shares compounds with T cruzi growth-1; hit rate 14% among 5,600; cytotoxicity (signal decrease), % at 8.35 µM;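 active = mean signal decrease across replicates above about 35% based on untreated-well scatter, with enough replicates individually passing, limit read from the data; inconclusive = no rule stated though some were filed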;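 also: 0% = median of neutral control wells and 100% = median of positive control wells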
# 3T3 cytotox 2 = NIH/3T3 fibroblast cytotoxicity, confirmation, cytotoxicity control, cell-based, cherry-pick, single point, set 2. AID 651744, 2012. NIH/3T3 viability, CellTiter-Glo ATP luminescence, 90 h. shares compounds with T cruzi growth-1. inhibition, % at 24.9 µM. hit rate 56% among 5,600;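 active = mean loss of cell viability signal at or above a set limit, and enough replicates individually reaching it; inconclusive = meets only the mean limit or only the replicate share; inactive = meets neither condition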;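 also: 0% = median of neutral control wells and 100% = median of positive control wells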
# * = called active by the depositor; ? = inconclusive; / = no result shown; + = active, no number. Rows were chosen to be rich in hits. Some 6.8% of all compounds tested hit in one or more screens of this group.
SMILES,Pf Dd2 growth,C diff growth,T cruzi growth-1,T cruzi growth-2,T cruzi growth-3,3T3 cytotox,3T3 cytotox 2
C[C@@H]1CN([C@H](C)CO)C(=O)c2cc(NC(=O)Nc3ccc(F)cc3)ccc2O[C@@H](C)CCCCO[C@H]1CN(C)C(=O)C1CCCCC1,-72.2,-7.5,84.1,/,/,/,/
C[C@@H]1CCCCO[C@H](CN(C)S(=O)(=O)c2ccccc2)[C@@H](C)CN([C@@H](C)CO)C(=O)c2cc(NC(=O)Cc3ccccc3)ccc2O1,-67.1,/,/,/,/,/,/
C[C@@H]1CN([C@H](C)CO)C(=O)c2cc(N(C)C)ccc2O[C@@H](C)CCCCO[C@H]1CN(C)Cc1ccccc1,-14.9,1.1,87.7,/,/,/,/
C[C@H](CO)N1C[C@H](C)[C@H](CN(C)Cc2ccncc2)OCCCC[C@H](C)Oc2ccc(NC(=O)Nc3ccc(C(F)(F)F)cc3)cc2C1=O,26.3,15.3,94.1,/,/,/,/
O=C(C[C@H]1C[C@H]2c3cc(NC(=O)NC4CCCCC4)ccc3O[C@H]2[C@@H](CO)O1)NCc1ccccc1,0.0,/,97.4*,58.7,9.9,12.9,8.4
Cc1noc(C)c1S(=O)(=O)N(C)C[C@H]1OCCCC[C@@H](C)Oc2ccc(NC(=O)Nc3cccc4ccccc34)cc2C(=O)N([C@@H](C)CO)C[C@H]1C,-73.1,0.5,113.4*,101.8*,59.5,-5.8,-35.0
COCc1cn(CC[C@@H]2CC[C@@H](NC(=O)c3ccncc3)[C@@H](CO)O2)nn1,1.8,/,126.7*,22.0,-28.7,-1.5,-12.8
COC(=O)[C@H]1[C@H](CO)[C@H]2Cn3c(ccc(-c4ccccc4OC)c3=O)[C@H]2N1CC1CCCC1,/,-11.2,+,44.2,-11.6,-6.9,28.1*
C[C@H]1CN([C@@H](C)CO)C(=O)c2cc(C#CCC3CCCC3)cnc2O[C@@H]1CN(C)Cc1ccccn1,-56.0,-32.2,104.2*,100.7*,46.5,5.9,106.6*
O=S(=O)(c1ccc(F)cc1)N1CCCCN2[C@H](C1)[C@H](c1ccc(C#CC3CCCC3)cc1)[C@@H]2CO,6.3,1.2,116.2*,97.4*,87.3,27.1,53.6*
COc1ccc(NC(=O)Nc2ccc3c(c2)C(=O)N([C@@H](C)CO)C[C@@H](C)[C@@H](CN(C)S(=O)(=O)c2ccc(C)cc2)OCCCC[C@@H](C)O3)cc1,-59.9,/,97.3*,103.8*,30.8,-24.4,-11.5
C[C@H]1CN([C@@H](C)CO)C(=O)c2cc(C#CCc3ccccc3)cnc2O[C@@H]1CN(C)C(=O)C1CCCCC1,-83.3*,9.8,?,96.4*,55.5,-10.4,96.7*
CCC(=O)N(C)C[C@H]1Oc2cc(C#CCC3CCCC3)ccc2S(=O)(=O)N([C@H](C)CO)C[C@@H]1C,-35.5,11.9,75.4,/,/,/,/
CN1C(=O)c2cc(NC(=O)C3CCOCC3)ccc2OC[C@@H]2O[C@@H](CC(=O)NCc3ccc4c(c3)OCO4)CC[C@H]21,/,-2.7,-50.9,/,/,/,/
CN1C(=O)c2cc(NC(=O)Nc3ccc(Cl)cc3)ccc2OC[C@H]2O[C@H](CC(=O)O)CC[C@H]21,12.9,16.2,26.7,/,/,/,/
CO[C@@H]1CN(C)C(=O)c2ccc(NS(=O)(=O)c3cccc(F)c3)cc2OC[C@H](C)N(Cc2cc(F)ccc2F)C[C@@H]1C,-23.0,/,/,/,/,/,/
COc1ccc(NC(=O)Nc2ccc3c(c2)C(=O)N([C@@H](C)CO)C[C@H](C)[C@@H](CN(C)S(=O)(=O)c2ccc(OC)cc2)OCCCC[C@@H](C)O3)cc1,-57.2,0.1,42.0,/,/,/,/
C[C@@H]1CN([C@H](C)CO)C(=O)c2cc(-c3ccccc3)cnc2O[C@@H]1CN(C)CC1CC1,-32.8,2.3,-12.1,/,/,/,/
C[C@H](CO)N1C[C@H](C)[C@@H](CN(C)S(=O)(=O)c2ccc(F)cc2)Oc2cc(C#Cc3ccncc3)ccc2S1(=O)=O,-59.4,3.6,92.9,/,/,/,/
CC(C)CC#Cc1ccc2c(c1)O[C@@H](CN(C)C(=O)Cc1cccnc1)[C@@H](C)CN([C@@H](C)CO)S2(=O)=O,-32.3,1.0,/,/,/,/,/
C[C@@H]1CCCCO[C@H](CN(C)C(=O)CCCN(C)C)[C@@H](C)CN([C@H](C)CO)C(=O)c2cc(NC(=O)Nc3ccc(C(F)(F)F)cc3)ccc2O1,15.5,/,78.9,/,/,/,/
OC[C@H]1[C@H](c2ccc(C#Cc3ccccc3)cc2)[C@H]2CN(Cc3cncnc3)CCCCN21,-10.8,8.9,104.2*,107.5*,70.7,31.9,103.3*
O=C(NCC[C@H]1CC[C@H](NS(=O)(=O)c2ccc(F)cc2)[C@H](CO)O1)c1ccccc1F,3.8,0.0,/,/,/,/,/
O=S(=O)(c1ccccc1F)N1CCCCN2[C@H](CO)[C@H](c3ccc(-c4ccncc4)cc3)[C@H]2C1,-16.1,-6.2,101.7*,104.9*,35.4,9.4,0.2
C[C@@H]1CN([C@H](C)CO)S(=O)(=O)c2ccc(C3=CCCC3)cc2O[C@@H]1CN(C)Cc1cccnc1,-16.8,2.0,74.0,/,/,/,/
SMILES,Pf Dd2 growth,C diff growth,T cruzi growth-1,T cruzi growth-2,T cruzi growth-3,3T3 cytotox,3T3 cytotox 2
COc1ccc(NC(=O)N(C)C[C@H]2Oc3ncc(-c4cccnc4)cc3C(=O)N([C@@H](C)CO)C[C@@H]2C)cc1,-0.6,0.0,-148.4,/,/,/,/
C[C@@H]1CCCCO[C@H](CN(C)S(=O)(=O)c2ccccc2)[C@@H](C)CN([C@@H](C)CO)C(=O)c2cc(NC(=O)Nc3ccc(C(F)(F)F)cc3)ccc2O1,-81.7*,-10.6,102.9*,106.3*,108.6*,41.9*,69.6*
Cc1ccc(S(=O)(=O)N(C)C[C@H]2Oc3c(NS(=O)(=O)c4ccc(Cl)cc4)cccc3C(=O)N([C@H](C)CO)C[C@H]2C)cc1,7.1,-16.2,-5.6,/,/,/,/
CNC(=O)C[C@H]1CC[C@H]2[C@@H](COc3ccc(NC(=O)Nc4ccccc4OC)cc3C(=O)N2C)O1,9.3,-3.6,-2.3,/,/,/,/
C[C@H](CO)N1C[C@H](C)[C@H](CN(C)S(=O)(=O)c2ccc(F)cc2)Oc2c(NS(=O)(=O)c3ccccc3)cccc2C1=O,-13.7,57.9,28.3,/,/,/,/
COc1ccc(NC(=O)Nc2ccc3c(c2)C(=O)N([C@H](C)CO)C[C@@H](C)[C@H](CN(C)S(=O)(=O)c2ccc(Cl)cc2)OCCCC[C@@H](C)O3)cc1,-76.7,5.3,115.2*,104.5*,101.1*,-5.4,17.9
Cc1cccc(-c2ccc([C@@H]3[C@@H](CO)N4CCCCN(CCC(F)(F)F)C[C@H]34)cc2)c1,-76.3,49.5,83.5,/,/,/,/

# Assay outcomes as filed in PubChem BioAssay.
